Inconclusive results are not listed. Activity calls are given as the source filed them. Unless noted, calls come from the whole dose curve; as a rule, active = well fitted curve in the direction sought with a large enough effect; inconclusive = small, poorly fitted or top-dose-only effect, or another doubt; inactive = no such curve, though single readings can be large; an effect the other way counts as inactive or inconclusive.

The nature of assay [1]: qHTS of pediatric cancer cell lines to identify multiple opportunities for drug repurposing: Primary screen for DAOY cells (AID 1347090). Note: nearly all actives have a fitted effect of over 55% in size. Note: potency is the fitted concentration of half-maximal effect. The gist of the method: (§1)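 Viability measured as metabolically active cells via CellTiter-Glo luminescence following 48 hours of compound exposure, 11-point dilutions in confirmatory testing. 500-1,000 cells/well plated 5 hours before dosing; controls were DMSO and 2.3 µM bortezomib.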
In general terms: In qHTS, concentration-response curves come from the screen itself.

A short description of assay [2]: qHTS of pediatric cancer cell lines to identify multiple opportunities for drug repurposing: Primary screen for SJ-GBM2 cells (AID 1347091). Note: potency is the fitted concentration of half-maximal effect. An outline of the steps: as §1
The nature of assay [3]: qHTS of pediatric cancer cell lines to identify multiple opportunities for drug repurposing: Primary screen for SK-N-MC cells (AID 1347093). Note: potency is the fitted concentration of half-maximal effect. An outline of the steps:
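Metabolically active cells were quantified by ATP-dependent luminescence (CellTiter-Glo, 15 min at room temperature) following 48 h treatment. Cells had been plated at 500-1,000 per well and settled for 5 h beforehand.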

Assay [4] is described as follows: qHTS of pediatric cancer cell lines to identify multiple opportunities for drug repurposing: Primary screen for U-2 OS cells (AID 1347096). Note: nearly all actives have a fitted effect of over 50% in size. Note: potency is the fitted concentration of half-maximal effect. The gist of the method: (§2)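 Viability after 48 h compound treatment at 37C, 500-1,000 cells/well, read as ATP luminescence with CellTiter-Glo. Primary screens used 11-point (MIPE, 0.78 nM-46 µM) or 8-point (NPC, 0.59 nM-46 µM) final concentrations; follow-up screens used 11-point dilutions.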

The nature of assay [5]: qHTS of pediatric cancer cell lines to identify multiple opportunities for drug repurposing: Primary screen for Rh18 cells (AID 1347102). Note: nearly all actives have a fitted effect of over 65% in size. Note: potency is the fitted concentration of half-maximal effect. The gist of the method: as §2
Assay [6] can be described thus: qHTS of pediatric cancer cell lines to identify multiple opportunities for drug repurposing: Primary screen for TC32 cells (AID 1347089). Note: nearly all actives have a fitted effect of over 60% in size. Note: potency is the fitted concentration of half-maximal effect. An outline of the steps: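 TC32 cells, 500-1,000/well in growth medium, compound-treated 48 h at 37 °C; viability from CellTiter-Glo luminescence. Primary screen: MIPE 11-point (0.78 nM–46 µM final), NPC 8-point (0.59 nM–46 µM final); confirmatory at 11-point dilutions.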

Assay [7] can be described thus: qHTS of pediatric cancer cell lines to identify multiple opportunities for drug repurposing: Primary screen for A673 cells (AID 1347092). Note: nearly all actives have a fitted effect of over 45% in size. Note: potency is the fitted concentration of half-maximal effect. The gist of the method: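 A673 cells (500-1,000 cells/well) were treated 48 hours at 37 degrees C with compounds at 11-point (0.78 nM to 46 µM) or 8-point (0.59 nM to 46 µM) dilutions. Viability read by CellTiter-Glo luminescence; concentration-response curves fitted.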

Assay [8] is described as follows: qHTS of pediatric cancer cell lines to identify multiple opportunities for drug repurposing: Primary screen for BT-37 cells (AID 1347094). Note: potency is the fitted concentration of half-maximal effect. The gist of the method: (§3)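 Luminescence from CellTiter-Glo served as readout of metabolically active cells after 48 h compound exposure. Titrations: MIPE 11-point, from 0.78 nM; NPC 8-point, from 0.59 nM (final). Concentration-response curves came straight from the primary screen.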

Assay [9] is described as follows: qHTS of pediatric cancer cell lines to identify multiple opportunities for drug repurposing: Primary screen for NB-EBc1 cells (AID 1347095). Note: potency is the fitted concentration of half-maximal effect. An outline of the steps:
as §3

The nature of assay [10]: qHTS of pediatric cancer cell lines to identify multiple opportunities for drug repurposing: Primary screen for Saos-2 cells (AID 1347097). Note: nearly all actives have a fitted effect of over 40% in size. Note: potency is the fitted concentration of half-maximal effect. An outline of the steps: as §3
Assay [11] can be described thus: qHTS of pediatric cancer cell lines to identify multiple opportunities for drug repurposing: Primary screen for SK-N-SH cells (AID 1347098). Note: nearly all actives have a fitted effect of over 65% in size. Note: potency is the fitted concentration of half-maximal effect. An outline of the steps:
(§4)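 Cells (500-1,000/well) rested 5 h, then received compounds for 48 h; metabolically active cells were measured by CellTiter-Glo luminescence. Final concentrations spanned up to 46 µM (MIPE, 11-point) or 0.59 nM-46 µM (NPC, 8-point) in primary screens, 11-point in follow-ups.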

A short description of assay [12]: qHTS of pediatric cancer cell lines to identify multiple opportunities for drug repurposing: Primary screen for LAN-5 cells (AID 1347100). Note: potency is the fitted concentration of half-maximal effect. The gist of the method: as §2
Assay [13] can be described thus: qHTS of pediatric cancer cell lines to identify multiple opportunities for drug repurposing: Primary screen for BT-12 cells (AID 1347101). Note: nearly all actives have a fitted effect of over 25% in size. Note: potency is the fitted concentration of half-maximal effect. An outline of the steps: as §4
A short description of assay [14]: qHTS of pediatric cancer cell lines to identify multiple opportunities for drug repurposing: Primary screen for NB1643 cells (AID 1347099). Note: nearly all actives have a fitted effect of over 50% in size. Note: potency is the fitted concentration of half-maximal effect. An outline of the steps:
as §3

Assay [15] concerns the target Parathyroid hormone/parathyroid hormone-related peptide receptor (Homo sapiens) (UniProt Q03431). As to the kind of experiment: qHTS for PTHR1 Agonists: Optimization Screen against the NCGC LOPAC library (AID 1347079).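 Note: GloSensor cAMP luminescence in HEK-293 GP2 cells expressing human PTHR1 with IBMX.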 Note: potency is the fitted concentration of half-maximal effect. The gist of the method:
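Compounds were tested across a qHTS titration. PTHR1-expressing GP2 cells report cAMP rises via GloSensor luminescence after 1 hr compound exposure at 37C with IBMX present.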

Assay [16] deals with T1, Tyrosine-protein phosphatase non-receptor type substrate 1 (Homo sapiens) + Leukocyte surface antigen CD47 (Homo sapiens) (UniProt P78324+Q08722). In words: CD47-SIRPalpha protein protein interaction - LANCE assay qHTS validation (AID 1347057; active = well fitted curve in the direction sought with a large enough effect in the signal ratio, with a control signal flat, not every such curve was filed as active; the % refers to the signal ratio; note: series mostly up to about 38 µM). The gist of the method: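 First, His-tagged CD47 and Eu-labelled anti-His antibody met the compound for 30 min; next, site-specifically biotinylated SIRPalpha was added for 30 min; finally streptavidin-APC was added before reading the TR-FRET ratio.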
T1 sequence (P78324 whole entry, looked up): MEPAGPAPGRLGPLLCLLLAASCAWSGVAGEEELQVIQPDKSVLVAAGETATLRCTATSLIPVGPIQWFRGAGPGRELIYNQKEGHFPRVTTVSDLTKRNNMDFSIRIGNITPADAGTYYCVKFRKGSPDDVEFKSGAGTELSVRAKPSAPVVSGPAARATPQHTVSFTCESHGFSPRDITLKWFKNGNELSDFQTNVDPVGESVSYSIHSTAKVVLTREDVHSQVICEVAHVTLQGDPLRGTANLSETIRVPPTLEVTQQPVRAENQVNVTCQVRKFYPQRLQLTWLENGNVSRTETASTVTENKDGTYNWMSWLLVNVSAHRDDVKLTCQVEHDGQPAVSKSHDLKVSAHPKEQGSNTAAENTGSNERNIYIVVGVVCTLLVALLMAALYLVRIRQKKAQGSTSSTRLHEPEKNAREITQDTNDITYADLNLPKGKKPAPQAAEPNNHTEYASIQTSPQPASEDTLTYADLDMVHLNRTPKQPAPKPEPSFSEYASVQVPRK
T1 sequence (Q08722 whole entry, looked up): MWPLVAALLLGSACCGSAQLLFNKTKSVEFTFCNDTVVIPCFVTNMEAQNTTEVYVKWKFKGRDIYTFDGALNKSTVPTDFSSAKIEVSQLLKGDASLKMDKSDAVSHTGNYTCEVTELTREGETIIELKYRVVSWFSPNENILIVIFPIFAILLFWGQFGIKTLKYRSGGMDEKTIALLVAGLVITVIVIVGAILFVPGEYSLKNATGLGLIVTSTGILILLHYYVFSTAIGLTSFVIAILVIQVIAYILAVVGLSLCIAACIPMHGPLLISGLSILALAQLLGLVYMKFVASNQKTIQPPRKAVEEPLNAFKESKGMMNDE
Background: TR-FRET usually uses a lanthanide donor and a delayed reading to cut background.

The target in assay [17] is T1, Tyrosine-protein phosphatase non-receptor type substrate 1 (Homo sapiens) + Leukocyte surface antigen CD47 (Homo sapiens). In words: CD47-SIRPalpha protein protein interaction - Alpha assay qHTS validation (AID 1347059).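 Note: bead proximity luminescence from CD47 binding SIRPalpha after compound preincubation with SIRPalpha.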 An outline of the steps:
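Biotinylated Avi-tagged SIRPalpha (25 nM) preincubated 30 min with compound, then His-tagged CD47 (12.5 nM) added 30 min; AlphaScreen with Ni-NTA acceptor and streptavidin donor beads. PBS pH 7.4, 0.05% IGEPAL, room temperature; 7-point titrations.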

Parathyroid hormone/parathyroid hormone-related peptide receptor (Homo sapiens), sequence (Q03431 whole entry, looked up): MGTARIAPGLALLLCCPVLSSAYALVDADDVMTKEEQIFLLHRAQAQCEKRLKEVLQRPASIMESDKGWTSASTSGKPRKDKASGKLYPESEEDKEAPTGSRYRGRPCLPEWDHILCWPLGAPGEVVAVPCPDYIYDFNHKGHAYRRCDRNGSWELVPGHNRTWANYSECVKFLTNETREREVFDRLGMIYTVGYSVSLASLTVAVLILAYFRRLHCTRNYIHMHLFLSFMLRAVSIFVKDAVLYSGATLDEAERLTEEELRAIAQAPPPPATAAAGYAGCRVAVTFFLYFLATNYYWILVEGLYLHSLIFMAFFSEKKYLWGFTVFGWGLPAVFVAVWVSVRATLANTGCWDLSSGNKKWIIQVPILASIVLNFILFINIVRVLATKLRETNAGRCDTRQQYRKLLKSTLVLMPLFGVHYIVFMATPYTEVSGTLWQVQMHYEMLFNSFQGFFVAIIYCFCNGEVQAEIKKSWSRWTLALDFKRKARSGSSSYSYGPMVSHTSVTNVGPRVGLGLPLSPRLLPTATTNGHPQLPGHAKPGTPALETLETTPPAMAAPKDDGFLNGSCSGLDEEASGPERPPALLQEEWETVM

For the compound `Cc1nc2ccccc2n1Cc1ccc(Cl)cc1`, the values for the Potency in assay [1] and in assay [3] were 5310 nM (active) and 18800 nM (active), respectively. Besides, the Potency result in [2], in assay [4] and in assay [5] was “inactive” in each case.
Turning to `COc1cccc2c1C(=O)c1c(O)c3c(c(O)c1C2=O)C[C@@](O)(C(=O)CO)C[C@@H]3O[C@H]1C[C@H](N)[C@H](O[C@@H]2CCCCO2)[C@H](C)O1`, the Potency in [6] is 470 nM (active); in assay [1], 1680 nM (active); in assay [2], 1330 nM (active); in assay [7], 1060 nM (active); in [3], 211 nM (active); in assay [8], 246 nM (active). The Potency in assay [9] was 75 nM (active); in assay [10], 2660 nM (active); in [11], 97 nM (active); in assay [12] it was 266 nM (active); in assay [13], 1550 nM (active); in assay [5] it was 15000 nM (active).
For the compound `N=C1N=C(N)c2cc3ccccc3cc21`, the Potency result in [6] is “inactive”. Also, the Potency in [1] is 24300 nM (active); in [2], 24300 nM (active); in [7], 19300 nM (active); in assay [3] it was 6860 nM (active); in [8], 15900 nM (active); in assay [10], 24300 nM (active). Besides, the Potency is 25000 nM (active) in [11]; 19300 nM (active) in assay [14]; 24300 nM (active) in [12]; 25200 nM (active) in assay [13]; 48600 nM (active) in assay [5].
As for `Cc1[nH]cnc1CN1CCc2c(c3ccccc3n2C)C1=O`, the Potency entry in [6], in assay [1], in [2], in [7], in assay [3] and in assay [8] was “inactive” each time. Moreover, the Potency entry in assay [9], in assay [4], in assay [10], in assay [11], in assay [14] and in assay [12] was “inactive” in each case. The Potency entry in assay [13] and in [5] was “inactive” throughout.
Turning to `Cc1ccc(O)c(-n2nc3ccccc3n2)c1`, the Potency entry in assay [6], in assay [1], in assay [2], in assay [7], in [3] and in assay [8] was “inactive” throughout. For the same compound, the Potency entry in assay [9], in [4], in assay [10], in assay [11], in assay [14] and in [12] was “inactive” in each case. Also, the Potency result in assay [13] and in assay [5] was “inactive” each time.
For the compound `[O-][n+]1ccccc1SSc1cccc[n+]1[O-]`, the Potency in [6] is 325 nM (active); in assay [1], 73.1 nM (active); in [7], 73.1 nM (active); in assay [3], 58 nM (active); in assay [8], 3010 nM (active); in assay [4], 231 nM (active). In addition, the Potency was 92 nM (active) in assay [10], 67 nM (active) in assay [11], 120 nM (active) in [13] and 517 nM (active) in assay [5].
As for `CCCCCC(O)c1cccc(OCc2ccc3ccccc3n2)c1` (stereo not given), the Potency result in assay [15] is “inactive”.
In the case of `O=[N+]([O-])c1ccc2c(c1)S(=O)(=O)C=C2`, the Potency result in assay [16], in assay [17] and in assay [15] was “inactive” throughout.
In the case of `NC(N)=NC(=O)c1nc(Cl)c(N2CCCCCC2)nc1N`, the Potency result in assay [16], in assay [17] and in [15] was “inactive” each time.
On to `CCCCCCCCCCCCCCCCCC(=O)NCC(COP(=O)([O-])OCC[N+](C)(C)C)OCC` (stereo not given), for which the Potency entry in assay [15] was “inactive”.
Still for that read-out and setting: as for `O=C(O)CC1CC(c2ccccc2)=NO1` (stereo not given), the figure is 10600 nM (active).
`O=C(Nc1ccc(C(=O)O)c(O)c1)c1ccccc1`: the Potency result in assay [6], in assay [1], in assay [2], in assay [7], in assay [3] and in assay [8] was “inactive” each time. The Potency entry in [9], in [4], in assay [10], in [11], in assay [12] and in [13] was “inactive” in each case. The Potency entry in [5] is “inactive”.
With `O=C(/C=C/c1ccc(O)cc1)c1ccc(O)cc1O`, the Potency result in assay [16], in assay [17] and in [15] was “inactive” in each case.
Take `CC(C(=O)O)c1ccc(C(=O)c2cccs2)cc1` (stereo not given): the Potency result in assay [6], in assay [1], in [2], in assay [7], in assay [3] and in assay [8] was “inactive” each time. Further, the Potency entry in [9], in assay [4], in [11], in [14], in [12] and in assay [13] was “inactive” throughout. Further, the Potency entry in [5] is “inactive”.

The values above are taken from PubChem BioAssay (NCATS).
